Screens as filed in PubChem BioAssay.
Beta apoptosis = inhibitors of cytokine-induced beta cell apoptosis, primary screen, luminescence. 300,000 compounds, 0.8% hits. INS-1E cytokine-induced death, ATP luminescence, 48 h; percent of positive-control rescue, neutral wells zero. protection from apoptosis, % (no concentration beside the values);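 active means Every replicate reaches about 75%, or at least half do and their mean reaches it too, limit read from the data; inconclusive means At least half of replicates reach the limit but their mean does not; inactive means Under half of replicates reach the limit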;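 further: higher means more ATP so stronger rescue from cytokine killing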
CSC inhib = cancer stem cell viability inhibitors, primary screen, luminescence; 300,000 compounds, 1.1% hits; AID 2717, 2010; cancer stem cell-like cells viability; inhibition, % at 7.5 µM; in the data active means inhibition above about 75%; inconclusive means no clear call, values can overlap the other calls; tested in HMLE shEcad cells
Mdm2 MdmX PPI = inhibitors of human Mdm2-MdmX association, primary screen, cell-based, luminescence, split luciferase, SaOS-2, uHTS; Protein Mdm4 (Homo sapiens) + E3 ubiquitin-protein ligase Mdm2 (Homo sapiens), …; SaOS-2 split-luciferase Mdm2/MdmX complementation; inhibition, % at 8 µM; 330,000 compounds, 3% hits;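 active means inhibition of at least 50% at 8 µM in the primary screen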
Target sequence (O15151 whole entry, looked up): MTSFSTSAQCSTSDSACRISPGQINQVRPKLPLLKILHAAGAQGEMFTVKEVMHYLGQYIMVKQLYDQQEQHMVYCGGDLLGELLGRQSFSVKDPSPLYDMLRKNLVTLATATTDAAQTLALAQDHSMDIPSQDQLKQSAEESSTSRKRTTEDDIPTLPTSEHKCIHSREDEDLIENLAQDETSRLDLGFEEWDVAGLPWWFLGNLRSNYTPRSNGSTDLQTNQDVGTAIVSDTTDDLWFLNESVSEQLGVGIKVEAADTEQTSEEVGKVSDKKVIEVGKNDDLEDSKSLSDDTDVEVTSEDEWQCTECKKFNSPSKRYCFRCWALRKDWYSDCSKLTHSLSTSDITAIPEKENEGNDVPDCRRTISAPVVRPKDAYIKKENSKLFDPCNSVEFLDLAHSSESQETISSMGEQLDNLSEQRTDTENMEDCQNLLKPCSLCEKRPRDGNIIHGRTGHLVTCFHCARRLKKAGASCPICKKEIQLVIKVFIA
Target sequence (Q00987 whole entry, looked up): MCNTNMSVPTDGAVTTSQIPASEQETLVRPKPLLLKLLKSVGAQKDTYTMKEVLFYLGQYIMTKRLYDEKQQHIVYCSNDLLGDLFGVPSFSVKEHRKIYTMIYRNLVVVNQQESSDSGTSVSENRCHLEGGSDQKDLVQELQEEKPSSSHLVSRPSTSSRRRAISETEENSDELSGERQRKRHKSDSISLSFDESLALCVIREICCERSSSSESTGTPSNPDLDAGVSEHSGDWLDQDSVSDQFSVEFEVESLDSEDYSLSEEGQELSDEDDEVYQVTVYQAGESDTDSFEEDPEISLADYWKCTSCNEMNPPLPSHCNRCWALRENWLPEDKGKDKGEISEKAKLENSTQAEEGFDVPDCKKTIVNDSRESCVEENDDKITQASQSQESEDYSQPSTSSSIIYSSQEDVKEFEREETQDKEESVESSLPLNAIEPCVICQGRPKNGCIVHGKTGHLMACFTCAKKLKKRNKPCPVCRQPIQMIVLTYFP
GRIN3A LBD mod = binders of NR3A ligand-binding domain, primary screen, biophysical, differential scanning fluorimetry, uHTS. NR3A LBD differential scanning fluorimetry, Tm shift; 0% = protein alone, 100% = glycine-bound protein. 340,000 compounds, 2.5% hits. Glutamate receptor ionotropic, NMDA 3A (GRIN3A) ligand-binding domain. AID 1259313, 2017. Tm shift relative to glycine control, % at 25 µM;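 active means melting temperature shift of at least 10% of the positive control shift, at one fixed dose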
SKKanGAS inh = S. pyogenes SKKanGAS growth inhibitors in kanamycin, primary screen, streptokinase expression inhibitor project, SKKanGAS strain, BacTiter-Glo luminescence; 6 h; inhibition, % at 7.5 µM; 300,000 compounds, 1.3% hits; AID 1662, 2009;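 active means mean replicate score, as percent of positive control median, at least 50; inconclusive means mean below 50 but one replicate at or above 50; inactive means mean and every replicate below 50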;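 further: strain carries kanamycin resistance gene driven by streptokinase promoter and grows in 40 µg/ml kanamycin; loss of luminescence reflects streptokinase promoter inhibition or plain growth inhibition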
MPTP block = mitochondrial permeability transition pore inhibitors, primary screen, biochemical, isolated mouse mitochondria, absorbance; Ca2+ swelling absorbance, 30 min; inhibition, % at 10 µM; 360,000 compounds, 1.4% hits; AID 602449, 2012;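 active means inhibition of 50% or more, scaled per plate between neutral and stimulator controls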
Mdm2-MdmX conf = Mdm2-MdmX complex disruptors, retested hits, confirmation, luminescence, single concentration; AID 489028, 2010; 10,000 compounds, 55% hits; shares compounds with Mdm2 MdmX PPI; inhibition, % at 8 µM; Mdm2-MdmX binding, luminescent assay; in the data active means inhibition above about 40%
FLuc counter = full-length luciferase signal inhibition, confirmation, counter-screen for Mdm2/MdmX interaction inhibitor project, cell-based, single concentration, SaOS-2; shares compounds with Mdm2 MdmX PPI; SaOS-2 full-length luciferase counterscreen, luminescence; inhibition, % at 8 µM; 6,200 compounds, 77% hits;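 active means mean inhibition at 8 µM reaching about 37%, which flags the compound as non-specific, limit read from the data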;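 further: p53-null SaOS-2 cells with luciferase driven by a doxycycline-inducible promoter; compound on cells about two nights before reading with doxycycline added after day one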
Each line names hits and unclear results; the compound was inactive in the other large screens (follow-up assays come after a bar, where shown). Only some compounds are listed: those with a hit (about 6.9% of all), similar ones and a draw of the others.

O=C(Nc1ccc(N2CCN(c3ccc(C(F)(F)F)cn3)CC2)nc1)c1cccs1	Mdm2 MdmX PPI 56 | Mdm2-MdmX conf inactive
CC[C@]1(C(=O)OC)[C@H]2C(=O)N(C)C(=O)[C@H]2[C@H]2CN=C(SCc3ccc(C)cc3)N21	none (no result: Beta apoptosis, CSC inhib, SKKanGAS inh)
Cc1ccc(Sc2c(CO)c(-c3ccccc3)nn2C)cc1	Mdm2 MdmX PPI 50.8 | Mdm2-MdmX conf 47.0 | FLuc counter 91.8
CNCc1ccccc1Sc1cccc(O)c1	none (no result: CSC inhib)
CCOC(=O)[C@]12CCCC=C1N(Cc1ccco1)C(=O)[C@H](CC(=O)N1CCCCC1)C2	none (no result: Beta apoptosis, CSC inhib, Mdm2 MdmX PPI, GRIN3A LBD mod, SKKanGAS inh)
COc1ccc(CC(=O)N/N=C/c2cccs2)cc1OC	none
CCOC(=O)c1cc(C#N)c(N2CCN(c3ccc(OC)cc3)CC2)[nH]c1=O	none
CC(C)C(=O)Nc1nnc(SCC(=O)Nc2ccc3c(c2)OCCO3)s1	none
CCOc1ccc(OCC)c(NC(=O)c2nnn(CC(=O)Nc3cc(C)cc(C)c3)c2N)c1	Mdm2 MdmX PPI 58.4, GRIN3A LBD mod 15.7 | Mdm2-MdmX conf inactive
Cc1ccc(C)c2sc(NC(=O)c3nc4ccccc4s3)nc12	Mdm2 MdmX PPI 57.6 | Mdm2-MdmX conf inactive
c1cc(Nc2cccc3nccnc23)c2nccnc2c1	Mdm2 MdmX PPI 61.4 | Mdm2-MdmX conf 52.2 | FLuc counter 89.8
O=C1N/C(=N\N=C\c2cccs2)SC1Cc1cccc(Cl)c1Cl (stereo not given)	Mdm2 MdmX PPI 83 | Mdm2-MdmX conf 62 | FLuc counter 58
Cc1cccc(OCC(=O)Nc2ccc3c(C)cc(=O)oc3c2)c1	none
CCOc1ccc(C(=O)Nc2cc(C)c3c(=O)oc4ccccc4c3n2)cc1	Mdm2 MdmX PPI 65 | Mdm2-MdmX conf inactive
CC1(c2nnc(Cc3ccccc3)o2)CC(c2ccccc2Br)=NO1 (stereo not given)	none
COc1ccc(OC)c(-c2nc(C(=O)NC3CCN(Cc4ccccc4)CC3)cc3c2[nH]c2ccccc23)c1	Mdm2 MdmX PPI 50 (no result: Beta apoptosis) | Mdm2-MdmX conf inactive
Cc1ccc(NC(=O)/C(=C/c2cccc([N+](=O)[O-])c2)NC(=O)C2CCCCC2)cc1	none
COc1ccc(Cc2nc3c4c(ncn3n2)Oc2ccc3ccccc3c2C4c2ccc(OC)c(OC)c2)cc1 (stereo not given)	none
O=C(Nc1ccc(O)c2c(=O)cc(-c3ccccc3Cl)oc12)c1ccc(Cl)c(Cl)c1	Mdm2 MdmX PPI 65.8 | Mdm2-MdmX conf inactive
C[N+](=O)C1C(=O)Nc2ccccc21 (stereo not given)	none (no result: Beta apoptosis, CSC inhib, Mdm2 MdmX PPI, GRIN3A LBD mod, SKKanGAS inh)
O=[N+]([O-])c1ccc(Cl)cc1Sc1nc2ccccc2o1	Mdm2 MdmX PPI 53.8, SKKanGAS inh 66.8 | Mdm2-MdmX conf inactive
Nc1nc(CCl)nc(Nc2ccccc2)n1	none
COc1c(/C=N/Nc2ccc([N+](=O)[O-])cc2[N+](=O)[O-])c(C)nn1-c1ccccc1	Mdm2 MdmX PPI 54.1 | Mdm2-MdmX conf inactive
CCc1cc2c(COC(=O)CCNS(=O)(=O)c3cccc(C(F)(F)F)c3)cc(=O)oc2cc1O	Mdm2 MdmX PPI 83 (no result: SKKanGAS inh) | Mdm2-MdmX conf inactive
CCCCNC(=O)c1c(N)n(/N=C/c2ccccn2)c2nc3ccccc3nc12	Mdm2 MdmX PPI 60 (no result: GRIN3A LBD mod, MPTP block) | Mdm2-MdmX conf inactive | FLuc counter 72
CCOC(=O)N1CCN(CC(O)COc2c(C)cc(C)cc2C)CC1 (stereo not given)	none
CCN(CC)S(=O)(=O)c1ccc(N/N=C/c2ccccc2OCC(=O)O)c([N+](=O)[O-])c1	none
COC(=O)C1=C(C)NC(C)=C(C(=O)OCC(C)C)C1c1ccccc1[N+](=O)[O-] (stereo not given)	Mdm2 MdmX PPI 71.7 | Mdm2-MdmX conf 64.8 | FLuc counter inactive
CN1CCN(C2Cc3ccc(F)cc3Sc3cc(F)c(Cl)cc32)CC1 (stereo not given)	CSC inhib 100.8, Mdm2 MdmX PPI 64.7, SKKanGAS inh 97.3 (no result: Beta apoptosis) | Mdm2-MdmX conf 40.7 | FLuc counter 56.5
CN(C)Cc1ccc(-c2nc3cccc4c3n2CCNC4=O)cc1	Mdm2 MdmX PPI 57.7 | Mdm2-MdmX conf inactive | FLuc counter 70.5
Cc1ncc([N+](=O)[O-])n1CC(=O)Nc1ccc(F)c(Cl)c1	none
COc1ccc(/C=C/C(=O)c2ccc(C(=O)/C=C/c3ccc(OC)c(OC)c3)cc2)cc1OC	Mdm2 MdmX PPI 54 (no result: Beta apoptosis, CSC inhib) | Mdm2-MdmX conf inactive
C=CCN1C(=O)c2ccc(C(=O)N3CCN(S(=O)(=O)c4ccccc4Br)CC3)cc2C1=O	none
CCNC(=O)c1ccccc1SCc1ccccc1	none
O=C(CN1C(=O)c2ccccc2S1(=O)=O)c1ccccc1Cl	Mdm2 MdmX PPI 58.3 (no result: Beta apoptosis, GRIN3A LBD mod) | Mdm2-MdmX conf 55.2 | FLuc counter 82.0
CNC(=S)N/N=C/c1ccc(-c2ccc(Cl)c([N+](=O)[O-])c2)o1	none
COc1cccc(CCNC(=O)c2cc(COc3ccc(C)c(C)c3)on2)c1OC	none (no result: Beta apoptosis, CSC inhib, Mdm2 MdmX PPI, GRIN3A LBD mod, SKKanGAS inh)
CCS(=O)(=O)N1CCC(NC(=O)C(Cc2ccc(OC)c(OC)c2)NC(C)=O)CC1 (stereo not given)	none
Cc1cc(C)nc(Nc2nc(-c3ccccc3)cs2)n1	none
CC(=O)Nc1ccc(NC(=O)c2ccccc2-n2cnnn2)cc1	none (no result: Beta apoptosis, CSC inhib, SKKanGAS inh)
O=C1N/C(=N/N=C/c2ccccc2O)SC1Cc1ccc(F)cc1 (stereo not given)	Beta apoptosis 87, Mdm2 MdmX PPI 71, SKKanGAS inh inconclusive | Mdm2-MdmX conf 53 | FLuc counter inactive
